High-throughput results: PubChem, National Center for Advancing Translational Sciences (NCATS)
In the library only some 19% were active in any assay of this set; here they are far more common.
IL1B secr inh: inhibitors of inflammasome signaling (IL-1 beta secretion); THP-1 LPS/ATP IL-1B secretion, AlphaLISA, 16 h; hits give low values; 360,000 compounds, 4.7% hits; activity change, % at 57.5 µM; in the data active = activity change below about -50%; inconclusive = mostly about -30% to -49%
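THP-1 cells pretreated 1 hr with compounds (up to 57.5 uM final), then stimulated with LPS (250 ng/mL final) plus ATP (1.25 mM final); secreted IL-1B measured by AlphaLISA after 16 hr, decreased signal indicating inhibition.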
HT1080-NT tox: kills 2HG-producing HT-1080-NT fibrosarcoma cells. Potency, µM (series often up to 46.1 µM), without a hit: top-dose activity, negative = less viability, most hits filed as cytotoxic. HT-1080-NT fibrosarcoma viability, CellTiter-Glo ATP luminescence, 48 h. 360,000 compounds, 1.6% hits;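 also: NT is the 2HG producing partner of a matched IDH1 knockdown line; potency is read from the fitted curve at half-maximal effect; 0% = DMSO-treated cells and -100% = media-only wells without cells; nearly all actives have a fitted effect of over 55% in size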
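Fibrosarcoma NT cells, 750 per well in 5% FBS RPMI, were exposed to compound for 48 hours. Viability: CellTiter-Glo luminescence.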
TDP1 cell noCPT: qHTS for Inhibitors of human tyrosyl-DNA phosphodiesterase 1 (TDP1): qHTS in cells in absence of CPT. DT40 Tdp1-/- hTDP1 cells, no CPT, ATP luminescence, 48 h. Potency, µM (top dose mostly 46.2 µM), inactives show at the highest dose activity change, negative = growth inhibition, usual class: inhibitors. 420,000 compounds, 15% hits; also: potency is read from the fitted curve at half-maximal effect; nearly all actives have a fitted effect of over 55% in size
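Luminescent ATP content (CellTiter-Glo) served as the growth readout. Knockout chicken DT40 cells expressing human TDP1 were exposed to compounds without camptothecin for a minimum 48 hr at 37 °C.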
HT1080 IDH1KD tx: toxicity to HT-1080 IDH1 knockdown cells (counter line); HT-1080 IDH1 knockdown viability, ATP luminescence, 48 h; Potency, µM (top dose mostly 46.1 µM), for inactives: top-dose activity, negative = toxicity, usual class: cytotoxic; 360,000 compounds, 2% hits; AID 686971;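 also: potency is read from the fitted curve at half-maximal effect; 0% = DMSO wells and -100% = cell-free medium wells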
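Using the IDH1-knockdown HT-1080 line run in the same batch and compound series as the NT line, viability after 48 h at 37 °C was determined by CellTiter-Glo luminescence and expressed as % activity.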
DT40 TDP1 CPT: growth inhibition of DT40 Tdp1-/-;hTDP1 cells with camptothecin (screen for TDP1 inhibitors); AID 686979; 420,000 compounds, 12% hits; Potency, µM (doses to about 46.2 µM), for inactives: at the highest dose activity change, negative = growth inhibition, usual class: inhibitors; chicken DT40 Tdp1-/-;hTDP1 cells + 20 nM CPT, ATP luminescence, 48 h; also: potency is read from the fitted curve at half-maximal effect; nearly all actives have a fitted effect of over 55% in size
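Chicken DT40 Tdp1-/- cells stably complemented with human TDP1 were seeded at 400 cells/well in medium containing 20 nM camptothecin, exposed to pin-transferred compounds, and grown at 37 °C for at least 48 hr. Viability was read as ATP luminescence.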
* = called active by the depositor; ? = inconclusive; . = no result shown; [ ] = remark or other dose. Unless noted, calls follow the shape of the dose curve; as a rule, active = well fitted curve in the direction sought with a large enough effect; inconclusive = small, poorly fitted or top-dose-only effect, or another doubt; inactive = no such curve, though single readings can be large; an effect the other way counts as inactive or inconclusive. Unless noted, % is scaled to controls: 0 for no effect and ±100 for the full control effect.

SMILES	IL1B secr inh	HT1080-NT tox	TDP1 cell noCPT	HT1080 IDH1KD tx	DT40 TDP1 CPT
CS(=O)(=O)c1ncc(Cl)c(C(=O)Nc2c(C(=O)c3ccc(Cl)cc3)oc3ccccc23)n1	.	.	3%	.	?
CC(NC(=O)c1ccccc1F)C12CC3CC(CC(C3)C1)C2 (centres undefined)	9	6%	?	5%	21µM*
CC1=NN(c2nc(-c3ccc(C)cc3)cs2)C(=O)C1N=Nc1cccc(O)c1 (centres undefined)	32	-8%	16µM*	-10%	?
CC1CN(S(=O)(=O)c2cccc(C(=O)Nc3ccccc3N3CCCCC3)c2)CC(C)O1 (centres undefined)	-1	-18%	13µM*	-26%	16µM*
Cc1noc(C)c1-c1cncnc1NCc1cccnc1	.	.	2%	.	2%
Cc1nn(C)cc1CN1CCCC(C(=O)c2ccc(-c3ccccc3)cc2)C1 (centres undefined)	-91*	?	21µM*	?	?
CCOC(=O)[C@]12CCCC=C1N(CCC1=CCCCC1)C(=O)[C@H](CC(=O)NCC1CCCCC1)C2	?	?	?	23µM*	?
CCn1c(SC(C)C(=O)NCc2ccco2)nnc1-c1ccccc1 (centres undefined)	.	.	-23%	.	3%
O=C(Nc1ncc(Cc2ccc(F)cc2)s1)c1ccc2c(c1)CC(c1ccccc1)OC2=O (centres undefined)	.	.	23µM*	.	?
Cc1ccc(OCCOc2ccc(Cl)cc2Cl)c([N+](=O)[O-])n1	-26	0%	16µM*	-3%	?
CC(C)C[C@H]1CN([C@@H](Cc2ccccc2)CN2CCC[C@@H]2CN2C(=O)C(=O)NC[C@@H]2Cc2ccc(O)cc2)C(=O)C(=O)N1CC1CCCCC1	-23	4%	?	9%	-23%
Cn1c(OCc2ccc3c(c2)OCO3)nc2c1c(=O)n(Cc1cccc(Cl)c1)c(=O)n2C	17	5%	10µM*	3%	?
CCc1c(C)c(C#N)c2[nH]c3ccccc3n2c1=S	.	?	12µM*	?	12µM*
O=C(C1=C[C@H](c2ccc3c(c2)OCO3)C[C@H](OCCCCO)O1)N1CCN(Cc2ccc3c(c2)OCO3)CC1	?	3%	18µM*	-1%	?
COc1ccc(-c2cccc(NS(=O)(=O)c3cc([N+](=O)[O-])c(C)c([N+](=O)[O-])c3)c2)nn1	17	-3%	-28%	-12%	?
O=S(=O)(Nc1cc(Sc2ncn[nH]2)c(O)c2ccccc12)c1ccccc1	-95*	2.3µM*	2.1µM*	4.6µM*	1.2µM*
COc1ccc(C2CC3(CC(C)(C)NC(SC)=N3)Oc3cc(O)cc(C)c32)cc1 (centres undefined)	?	?	5.2µM*	?	4.6µM*
CCN(CC)C(=S)NC(=O)c1ccc(OC)c(Br)c1	28	-18%	?	-7%	?
COc1ccccc1NC(=S)NCc1ccc2c(c1)OCO2	15	18%	?	6%	2%
CC(=O)Cc1nsc(NC(=O)c2ccc(-c3ccc(Cl)cc3Cl)o2)n1	18	0%	?	7%	-9%
Cc1ccc(OCCN2C(=O)NC3(CCc4ccccc4C3)C2=O)cc1 (centres undefined)	2	-1%	1%	-2%	-13%
COc1ccc(CN2C(=O)C(CC(=O)NCCc3ccccn3)CC(C(=O)N3CCCCCC3)=C2C)cc1 (centres undefined)	.	-12%	9%	-6%	8%
CCc1cccc(CC)c1N(COC)C(=O)Cn1c(C(C)O)nc2ccccc21 (centres undefined)	-2	0%	?	14%	?
CC1CCn2c(nc3cc(C(=O)NCc4ccccc4)ccc32)C1 (centres undefined)	.	.	-27%	.	3%
Cc1ccccc1NC1=C(Cl)C(=O)OC1OC(=O)c1ccco1 (centres undefined)	?	?	23µM*	11µM*	26µM*
SMILES	IL1B secr inh	HT1080-NT tox	TDP1 cell noCPT	HT1080 IDH1KD tx	DT40 TDP1 CPT
COc1ccc(Cl)cc1C1=NOC2(CCC2)C(=O)N1Cc1ccc(NC(C)=O)cc1	0	2%	?	10%	?
CSc1ccccc1NC(=O)CN(C)C(=O)C1CCN(C(=O)Nc2ccccc2)CC1	-5	10%	-3%	5%	-2%
CCc1cc2cc(C)ccc2nc1SCC(=O)N1CCN(C(=O)c2ccco2)CC1	-21	-10%	21µM*	-3%[9.24 µM]	13µM*
O=C(c1ccco1)N1CCN(c2nc(C3CC3)nc3c2nnn3Cc2ccccc2Cl)CC1	-77*	-22%	?	-28%	?
O=C(Cn1c(=O)oc2cc(S(=O)(=O)NCc3ccccc3)ccc21)N(CCO)Cc1ccccc1	.	.	15µM*	.	?
Cc1cccc(NC(=O)C2CCC(CNS(=O)(=O)c3csc(C(N)=O)c3)CC2)c1C (centres undefined)	.	.	17%	.	-15%
CCN(CC)CCN(C(=O)c1ccc2c(c1)CCCC2)c1nc2ccc(OC)cc2s1	4	-28%	?	?	18µM*
COc1cccc(OCc2nc3ccccc3n2CCOc2ccc(C)cc2)c1	.	.	16µM*	.	23µM*
CCC1Sc2ccccc2N(CC(=O)NCc2ccc(C)cc2)C1=O (centres undefined)	.	.	23µM*	.	?
Cn1c(SCc2ccc(F)cc2)nc2ccc(C(=O)NCc3ccc(F)cc3)cc21	.	.	16µM*	.	16µM*
CN(C(=O)c1ccc2c(c1)N(Cc1cccc(Cl)c1)C(=O)c1ccccc1S2(=O)=O)C1CCCCC1	.	.	?	.	21µM*
CC1CCN(C2=C(NS(=O)(=O)c3ccc(Cl)cc3)C(=O)c3ccccc3C2=O)CC1	-3	3%	-10%	12%	-22%
OCC[C@@H]1C[C@H](O)[C@@H](O)[C@@]2(OCCc3cc(Cl)ccc32)O1	20	12%	3%	12%	-12%
Cn1c(=O)c2[nH]c(CN(Cc3ccccc3)Cc3ccccc3)nc2n(C)c1=O	24	1%	15µM*	0%	10µM*
C[C@@H]1CN(C2CCN(Cc3nc(C(c4ccccc4)c4ccccc4)no3)CC2)C[C@H](C)O1	5	-8%	?	-16%	-11%
COc1ccc(N(CC(=O)N2CCc3ccccc32)S(=O)(=O)c2c(C)nn(C)c2C)cc1	-17	-2%	?	-10%	?
O=C(COc1ccc(-c2ccccc2)cc1)N1CCN(S(=O)(=O)Cc2ccccc2)CC1	22	-23%	15µM*	?	23µM*
CC(SC(C)C(=O)NN=Cc1cccc(Cl)c1)C(=O)NN=Cc1cccc(Cl)c1 (centres undefined)	18	-20%	16µM*	?	?
O=C1NC(=Nc2cccnc2)S/C1=C\c1cccc(F)c1	33	-6%	13µM*	-22%	?
O=C(CSc1nnc(CNC(=O)C23CC4CC(CC(C4)C2)C3)n1-c1ccc(F)cc1)Nc1ccc(F)cc1	13	-16%	?	-24%	?
Cc1cccc(NC(=O)C2CCN(S(=O)(=O)c3ccc(F)cc3)CC2)c1C	.	.	-17%	.	-3%
